TRHR enhancer-1: qHTS for Small Molecule Agonists and Allosteric Enhancers of Human TRH Receptor: Primary Screen for Enhancers. Thyrotropin-releasing hormone receptor (Homo sapiens), P34981. TRHR cells, fluo-8 calcium fluorescence, EC20 TRH enhancement. enhancement, % at 2 µM. actives 0.66% (n = 360,000); in the data active = enhancement above about 30%
Target sequence (P34981 whole entry, looked up): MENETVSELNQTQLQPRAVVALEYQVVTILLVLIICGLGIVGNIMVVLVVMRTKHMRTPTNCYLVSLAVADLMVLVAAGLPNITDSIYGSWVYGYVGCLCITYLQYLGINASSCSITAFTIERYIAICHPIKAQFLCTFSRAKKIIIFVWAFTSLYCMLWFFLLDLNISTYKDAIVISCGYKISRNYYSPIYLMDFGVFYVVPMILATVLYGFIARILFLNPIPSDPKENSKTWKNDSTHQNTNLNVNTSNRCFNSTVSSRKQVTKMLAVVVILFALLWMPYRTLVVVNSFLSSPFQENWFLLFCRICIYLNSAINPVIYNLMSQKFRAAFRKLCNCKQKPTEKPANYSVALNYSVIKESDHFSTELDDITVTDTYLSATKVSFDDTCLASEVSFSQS
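Enhancer read-out: after compound pinning and an initial kinetic agonist-mode read, an EC20 of TRH (10 nM final) was injected and fluo-8 calcium signal (Ex 480/Em 530) followed at 1 s/cycle for 100 cycles in TRHR-expressing cells.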
TRHR agonist-1: qHTS for Small Molecule Agonists and Allosteric Enhancers of Human TRH Receptor: Primary Screen for Agonists | Thyrotropin-releasing hormone receptor (Homo sapiens), P34981 | TRHR cells, calcium flux fluo-8, FDSS agonist mode | activation, % at 2 µM | actives 0.18% (n = 360,000); in the data active = activation above about 30%
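In this calcium-flux screen, cells bearing human TRHR are dye-loaded with fluo-8, baselined for 10 cycles, then exposed to library compounds; positive kinetic calcium responses during the agonist phase mark hits, with TRH as control.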
GRP78 ERSR act: qHTS for Inducers of the Endoplasmic Reticulum Stress Response (ERSR) in Human Glioma: qHTS. U87-MG GRP78 promoter luciferase reporter, 16 h. Potency, µM, most hits filed as activators. actives 0.02% (n = 420,000). AID 602332, 2012; note: series mostly up to about 76 µM; nearly all actives have a fitted effect of over 35% in size
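ERSR induction read as luciferase luminescence (Bright-Glo, 10 min at room temperature) in stably transfected human U87-MG glioma cells exposed to compounds for 16 h, using GRP78 as sensor.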
D1 antag: Antagonist of Human D 1 Dopamine Receptor: qHTS; AID 504652, 2011; activity change, negative = inhibition, % at 10 µM; actives 3.2% (n = 360,000); HEK293 TREx D1 cells, calcium flux, dopamine EC80; stronger effect = lower value; in the data active = activity change below about -30%
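Cells carrying a force-coupled, tetracycline-inducible human D1 receptor report calcium flux. Each well gets a 10 s baseline, compound with 180 s monitoring, then an EC80 dopamine stimulus with a second 180 s kinetic read.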
D1 potentiator: Potentiators of Human D1 Dopamine Receptor: qHTS; AID 504651, 2011; HEK293 TREx D1 cells, calcium flux, dopamine EC20 potentiation; actives 0.036% (n = 360,000); potentiation, % at 10 µM; in the data active = potentiation above about 30%
D1 agonist: Allosteric Agonists of the Human D1 Dopamine Receptor: qHTS; D(1A) dopamine receptor (Homo sapiens), P21728; HEK293 T-REx D1 cells, calcium flux, agonist mode; activation, % at 2 µM; actives 1% (n = 360,000); in the data active = activation above about 30%
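Agonism was scored from calcium flux recorded over 180 s (1 read/s) after pintool compound addition, following a 10-cycle baseline. Cells were inducible force-coupled HEK293 TREx D1, plated overnight at 30 C and loaded with no-wash calcium dye.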
TRHR enhancer-2: qHTS for Small Molecule Agonists and Allosteric Enhancers of Human TRH Receptor: Confirmation Screen for Enhancers | shares compounds with TRHR enhancer-1 | TRH receptor cell assay, enhancer confirmation qHTS | activity change, negative = inhibition, % at 46.1 µM | 970 tested, under 10 active | AID 493076, 2011;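 note: compound effect scored on response to added TRH at EC20 of 10 nM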
TRHR agonist-2: qHTS for Small Molecule Agonists and Allosteric Enhancers of Human TRH Receptor: Confirmation Screen for Agonists. shares compounds with TRHR enhancer-1. TRHR-expressing cells, agonist activation read-out. Potency, µM (doses to about 46.1 µM), hits mostly activators. actives 8% (n = 970); note: nearly all actives have a fitted effect of over 75% in size
Each line names hits and unclear results; the compound was inactive in the other large screens (follow-up assays come after a bar, where shown). Hits are enriched below; roughly 4% of the tested compounds scored in any of these assays. Unless noted, calls come from the whole dose curve; as a rule, active = well fitted curve in the direction sought with a large enough effect; inconclusive = small, poorly fitted or top-dose-only effect, or another doubt; inactive = no such curve, though single readings can be large; an effect the other way counts as inactive or inconclusive.

CC(C)C[C@H](NC(=O)[C@H](C)NC(=O)CNC(=O)[C@H](CCCCN)NC(=O)[C@H](CCCN=C(N)N)NC(=O)[C@H](C)NC(=O)[C@H](Cc1ccccc1)NC(=O)[C@@H](N)CCCN=C(N)N)C(=O)N[C@@H](CCCN=C(N)N)C(=O)N[C@@H](CCC(N)=O)C(=O)N[C@@H](CCCCN)C(=O)N[C@@H](CC(N)=O)C(=O)N[C@H](C(N)=O)C(C)C	none (no result: TRHR enhancer-1, TRHR agonist-1, D1 antag, D1 potentiator, D1 agonist)
CN(C)CCNC(=O)C1CCN(Cc2cc3ccccc3n2Cc2ccccc2)CC1	D1 agonist 39
Cc1noc(C)c1-c1ccc2ncnc(N3CCC(C(=O)O)CC3)c2c1	none (no result: TRHR enhancer-1, TRHR agonist-1, D1 antag, D1 potentiator, D1 agonist)
Cc1ccc(S(=O)(=O)Nc2ccc(S(=O)(=O)NCC3CCCO3)cc2)cc1 (stereo not given)	none
Cc1ccc(CC(=O)NCc2nc(-c3ccccc3)no2)cc1	none
CN(C(=O)c1cccc(NC(=O)c2ccco2)c1)c1ccccc1	TRHR agonist-1 34.1 | TRHR enhancer-2 inactive | TRHR agonist-2 inactive
Cc1cccc(S(=O)(=O)Nc2nc3ccccc3nc2Nc2ccc3c(c2)OCO3)c1	TRHR enhancer-1 44 | TRHR enhancer-2 inactive | TRHR agonist-2 inactive
CCCCNC(=O)c1cc(-c2ccc(F)cc2)on1	TRHR enhancer-1 41, GRP78 ERSR act inconclusive | TRHR enhancer-2 inactive | TRHR agonist-2 inactive
COc1cc(=O)n2c(c1C(=O)N(C)Cc1nonc1C)CCN(Cc1ccccc1F)CC2	none (no result: TRHR enhancer-1, TRHR agonist-1, D1 antag, D1 potentiator, D1 agonist)
NC(=O)c1cc2cc(Cl)ccc2oc1=O	none
CC1C(=O)N2CCCc3cc(NC(=O)C(=O)NCCc4c[nH]c5ccccc45)cc1c32 (stereo not given)	none
CC(C)(C)n1ncc2c(=O)n(Cc3cc(F)c(F)cc3Cl)cnc21	none (no result: TRHR enhancer-1, TRHR agonist-1, D1 antag, D1 potentiator, D1 agonist)
O=S(=O)(NCc1ccccc1F)NCc1ccccc1F	TRHR enhancer-1 58.5 | TRHR enhancer-2 inactive | TRHR agonist-2 inactive
Cc1ccc(S(=O)(=O)NCC(=O)NC2CCCC2)cc1	none
Cc1ccc(C)c(N2CCN(CCCNC(=O)Cn3cc4c(n3)CCCCC4)CC2)c1	D1 agonist 33
O=C(O)CCC(=O)NNC(=O)c1cccc(Br)c1	none
COC(=O)c1ccccc1Oc1cnc2ccccc2n1	none
COc1ccccc1NC(=O)COn1nnc2ccc(S(=O)(=O)N3CCOCC3)cc21	TRHR enhancer-1 59 | TRHR enhancer-2 inactive | TRHR agonist-2 inactive
CC(C)CO/N=C1/C[C@@H](O)[C@@H](O)[C@@H]2[C@@H]3C(=O)N(Cc4ccc5c(c4)OCO5)C(=O)[C@H]3CC[C@@H]12	none (no result: TRHR enhancer-1, TRHR agonist-1, D1 antag, D1 potentiator, D1 agonist)
COc1ccc(N(CC(=O)NC2CCCC2)C(=O)c2ccc(C)s2)c(OC)c1	none
Cc1cc(C)cc(OCC(O)CN2CCN(Cc3ccc4c(c3)OCO4)CC2)c1 (stereo not given)	TRHR enhancer-1 43.7 | TRHR enhancer-2 inactive | TRHR agonist-2 inactive
O=[N+]([O-])c1ccc(N2N=C(c3ccco3)CC2c2ccccc2)cc1 (stereo not given)	D1 agonist 50 | TRHR enhancer-2 inactive | TRHR agonist-2 inconclusive
O=C(CNC(=O)c1ccccc1)NC1(C(=O)NC2CCCCC2)CCCCC1	TRHR enhancer-1 53 | TRHR enhancer-2 inactive | TRHR agonist-2 inactive
COc1ccccc1NS(=O)(=O)c1ccc(Cl)c(NC(=S)NC(=O)C2CCCC2)c1	none
Cc1ccc(-c2nc(-c3cc4cc(Cl)ccc4oc3=O)sc2C)cc1	none (no result: TRHR enhancer-1, TRHR agonist-1, D1 antag, D1 potentiator, D1 agonist)
O=C(Cc1ccc(Cl)cc1)Nc1ccccc1C(=O)N1CCCC1	TRHR enhancer-1 70 | TRHR enhancer-2 inconclusive | TRHR agonist-2 inactive

Source: PubChem (National Center for Advancing Translational Sciences (NCATS))
